Reference: PubChem BioAssay (Tox21)
Results filed as inconclusive are left out. The source made the active and inactive calls. Calls come from the whole dose curve; as a rule, active = well fitted activation curve with a large enough effect in the repeat runs; inconclusive = weak or mixed curves; inactive = flat fitted curve, though single readings scatter.

Experiment: A CellTox Green Cytotoxicity Assay to monitor cytotoxicity in HepG2 cells - 40 hour (AID 1224879); note: nearly all actives have a fitted effect of over 40% in size
Details: CellTox Green fluorescence; series mostly up to 76.8 µM; cytotoxicity increase: at the top concentration
Excerpt: National Center for Advancing Translational Sciences [NCATS]
NIH Chemical Genomics Center [NCGC]
U.S. Environmental Protection Agency [EPA]
National Institutes of Environmental Health Sciences [NIEHS]
National Toxicology Program [NTP]
Cell-based models are critical for drug discovery. Determining the natural cytotoxic effects resulting from test compounds is an essential research activity. A CellTox Green Cytotoxicity Assay to monitor cytotoxicity in real time of continues cell culture during 40 hours of the compound treatment was used to screen Tox21 10K library compounds in HepG2 cells. CellTox Green Cytotoxicity Assay is a nonlytic, homogeneous, biofluorescent method to measure cytotoxicity in cell culture after experimental manipulation. The assay system uses a proprietary asymmetric cyanine dye that is excluded from viable cells but preferentially stains the dead cell's DNA. […] Viable cells produce no appreciable increases in fluorescence. Therefore, the fluorescence signal produced by the binding interaction with dead cell DNA is proportional to cytotoxicity.
The mixture of HepG2 cell suspension and reagents were dispensed at 600cells/6 ul/well in 1536-well tissue culture treated black solid bottom plates using a Multidrop dispenser. After the assay plates were incubated at a 37 C/5% CO2 incubator for 5 hours, 23 nL of compounds dissolved in DMSO, positive and negative controls was transferred to the assay plate by a pintool work station. The plates were incubated at 37 C for 40 hours. The fluorescence intensity were measured at 0h, 8h, 16h, 24h, 32h and 40h time points using ViewLux plate reader during compound treatment.
% is set by controls: 0 for no effect and ±100 for the full control effect; potency is the fitted concentration of half-maximal effect.

SMILES	cytotoxicity increase	Potency
CCOC(=O)C1=NN(c2ccccc2)C(=O)C1	-10% (inactive)	–
Cc1ncsc1CCO	-2.01% (inactive)	–
O=C1Nc2cc(Cl)ccc2Oc2ccccc21	-4.54% [at 35.3 µM] (inactive)	–
CCCCOC(=O)/C=C\C(=O)OCCCC	24% (inactive)	–
CCCCOCCOCCOCCOCCO	-7.43% (inactive)	–
CCN(CC)CCNC(C(=O)OCCC(C)C)c1ccccc1 (stereo not given)	2.68% [at 35.3 µM] (inactive)	–
CC(C)c1ccccc1C(C)C	4.51% (inactive)	–
Nc1nc(N)c(-c2ccccc2)s1	-22.3% [at 35.3 µM] (inactive)	–
CC(C)(C)c1cc(CCC(=O)OCC(COC(=O)CCc2cc(C(C)(C)C)c(O)c(C(C)(C)C)c2)(COC(=O)CCc2cc(C(C)(C)C)c(O)c(C(C)(C)C)c2)COC(=O)CCc2cc(C(C)(C)C)c(O)c(C(C)(C)C)c2)cc(C(C)(C)C)c1O	-5.35% [at 35.3 µM] (inactive)	–
CN1CCC[C@@H]1c1cccnc1	-37.1% [at 35.3 µM] (inactive)	–
Cn1c(=O)c2c(ncn2CC(O)CO)n(C)c1=O (stereo not given)	-13.6% [at 35.3 µM] (inactive)	–
CCCCCC(CO)CCC (stereo not given)	-9.83% (inactive)	–
C[C@H](CCC(=O)O)[C@H]1CC[C@H]2[C@@H]3[C@H](O)C[C@@H]4C[C@H](O)CC[C@]4(C)[C@H]3CC[C@]12C	-3.35% (inactive)	–
C=C(C)C(=O)OCCN(C)C	-3.74% (inactive)	–
S=C(S)NCCNC(=S)S	-23.6% (inactive)	–
CCN(CC)CCc1nc(-c2ccccc2)no1	5.07% [at 35.3 µM] (inactive)	–
CC1CCc2cc(F)cc3c(=O)c(C(=O)O)cn1c23 (stereo not given)	-3.5% [at 35.3 µM] (inactive)	–
COC(=O)CSc1cc(N=c2sc(=O)n3n2CCCC3)c(F)cc1Cl	-9.66% (inactive)	–
CC(C)(C)c1ccc(S)cc1	-14.2% (inactive)	–
CCOC(=O)C1=C(C)NC(C)=C(C(=O)OC)C1c1cccc([N+](=O)[O-])c1 (stereo not given)	17.6% [at 35.3 µM] (inactive)	–

SMILES	cytotoxicity increase	Potency
O=C(/C=C/c1ccc(O)c(O)c1)O[C@@H]1C[C@](O)(C(=O)O)C[C@@H](O)[C@H]1O	-17.8% (inactive)	–
Cc1cc(O)ccc1N	7.32% (inactive)	–
O=C1[C@H](CC[C@H](O)c2ccc(F)cc2)[C@@H](c2ccc(O)cc2)N1c1ccc(F)cc1	2.32% [at 35.3 µM] (inactive)	–
Nc1nc(N)c2nc(CNc3ccc(C(=O)N[C@@H](CCC(=O)O)C(=O)O)cc3)cnc2n1	-5.27% (inactive)	–
O=C(O)c1cn(C2CC2)c2cc(Cl)c(F)cc2c1=O	0.533% [at 35.3 µM] (inactive)	–
CCOc1ccc2[nH]cc(C(=O)NCc3ccccc3)c(=O)c2n1	-9.7% (inactive)	–
O=C=NC1CCC(CC2CCC(N=C=O)CC2)CC1 (stereo not given)	20.5% (inactive)	–
Cc1c(Cn2ccnc2)c2ccccc2n1CCC(=O)O	-0.274% [at 35.3 µM] (inactive)	–
COCCO	-5.34% (inactive)	–
O=C(NS(=O)(=O)/C=C/c1cccs1)c1ccc(F)cc1Br	-3.57% (inactive)	–
CCOC(=O)CC(C)C	-2.94% (inactive)	–
CC/C(=C\C(=N/O)C(N)=O)C(C)[N+](=O)[O-] (stereo not given)	-9.62% (inactive)	–
O=S(=O)(O)c1ccc(O)c2ncccc12	-10.8% (inactive)	–
CN1CCC(=C2c3ccccc3CCc3sccc32)CC1	–	23.9 µM (active)
CCCCCCCCCCCCCCCCCBr	-11.7% [at 15.8 µM] (inactive)	–
CC[C@H](C)[C@@H](C(=O)O)n1sc2ccccc2c1=O	-1.22% (inactive)	–
CCCCCCOC(=O)CCC	-3.09% (inactive)	–
CN(C(=O)CCCOc1ccc2[nH]c(=O)ccc2c1)C1CCCCC1	5.31% [at 35.3 µM] (inactive)	–
CC(=O)/C=C/C1C(C)=CCCC1(C)C (stereo not given)	-4.79% (inactive)	–
CCCCCCCCCO	-12.1% (inactive)	–
